Laboratory results: the supplement of paper PMC4466140

Experiments:
Assay in all cases: SPOT peptide array binding signal intensity (averaged, normalized) (arbitrary units (background-subtracted, floor 0; scale differs between SH3 domains)); higher = stronger binding of the SH3 domain to the peptide
CaNbp2 = biological target: CaNbp2
Outline: (§1)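 Detection of bound protein relied on anti-GST antibody, an HRP anti-mouse secondary and luminol, with imaging and quantification in Genespotter. The bound protein was GST-fused SH3 domains from four yeast species, incubated at 10 μg/ml overnight at 4°C in TBS-based blocking buffer on cellulose membranes carrying synthetic 15-mer peptides with cysteines replaced by serines. Binding signal is normalized, background-subtracted spot intensity averaged over replicates, in arbitrary units that differ between domains.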

CaRvs167 = biological target: CaRvs167
Outline: as §1

CaRvs167-3 = biological target: CaRvs167-3
Outline: as §1

CaSho1 = biological target: CaSho1
Outline: as §1

CaSla1-D1-D2 = biological target: CaSla1-D1-D2
Outline: as §1

CaSla1-D3 = biological target: CaSla1-D3
Outline: as §1

ScAbp1 = biological target: ScAbp1
Outline: as §1

ScBbc1 = biological target: ScBbc1
Outline: as §1

ScBem1-D1 = biological target: ScBem1-D1
Outline: as §1

ScBzz1-D1 = biological target: ScBzz1-D1
Outline: as §1

ScBzz1-D2 = biological target: ScBzz1-D2
Outline: as §1

ScCyk3 = biological target: ScCyk3
Outline: as §1

ScFus1 = biological target: ScFus1
Outline: as §1

ScHof1 = biological target: ScHof1
Outline: as §1

ScHse1 = biological target: ScHse1
Outline: as §1

ScLsb1 = biological target: ScLsb1
Outline: as §1

ScLsb2 = biological target: ScLsb2
Outline: as §1

ScLsb3 = biological target: ScLsb3
Outline: as §1

ScLsb4 = biological target: ScLsb4
Outline: as §1

ScMyo3 = biological target: ScMyo3
Outline: as §1

ScMyo5 = biological target: ScMyo5
Outline: as §1

ScNbp2 = biological target: ScNbp2
Outline: as §1

ScPex13 = biological target: ScPex13
Outline: as §1

ScRvs167 = biological target: ScRvs167
Outline: as §1

ScSho1 = biological target: ScSho1
Outline: as §1

ScSla1-D1-D2 = biological target: ScSla1-D1-D2
Outline: as §1

ScSla1-D3 = biological target: ScSla1-D3
Outline: as §1

SpAbp1-D1 = biological target: SpAbp1-D1
Outline: as §1

SpBbc1 = biological target: SpBbc1
Outline: as §1

SpBzz1-D1 = biological target: SpBzz1-D1
Outline: as §1

SpBzz1-D2 = biological target: SpBzz1-D2
Outline: as §1

SpCyk3 = biological target: SpCyk3
Outline: as §1

SpHof1 = biological target: SpHof1
Outline: as §1

SpHof1-2 = biological target: SpHof1-2
Outline: as §1

SpHof1-3 = biological target: SpHof1-3
Outline: as §1

SpHse1 = biological target: SpHse1
Outline: as §1

SpLsb1 = biological target: SpLsb1
Outline: as §1

SpLsb4 = biological target: SpLsb4
Outline: as §1

SpMyo1 = biological target: SpMyo1
Outline: as §1

SpNbp2 = biological target: SpNbp2
Outline: as §1

SpPex13 = biological target: SpPex13
Outline: as §1

SpRvs167 = biological target: SpRvs167
Outline: as §1

SpSla1-D1-D2 = biological target: SpSla1-D1-D2
Outline: as §1

SpSla1-D3 = biological target: SpSla1-D3
Outline: as §1

AgAbp1 = biological target: AgAbp1
Outline: as §1

AgBbc1 = biological target: AgBbc1
Outline: as §1

AgBem1-D1 = biological target: AgBem1-D1
Outline: as §1

AgBzz1-D1 = biological target: AgBzz1-D1
Outline: as §1

AgBzz1-D2 = biological target: AgBzz1-D2
Outline: as §1

AgCyk3 = biological target: AgCyk3
Outline: as §1

AgFus1 = biological target: AgFus1
Outline: as §1

AgHof1 = biological target: AgHof1
Outline: as §1

AgHse1 = biological target: AgHse1
Outline: as §1

AgLsb1 = biological target: AgLsb1
Outline: as §1

AgLsb4 = biological target: AgLsb4
Outline: as §1

AgMyo5 = biological target: AgMyo5
Outline: as §1

AgNbp2 = biological target: AgNbp2
Outline: as §1

AgRvs167 = biological target: AgRvs167
Outline: as §1

AgSho1 = biological target: AgSho1
Outline: as §1

AgSla1-D1-D2 = biological target: AgSla1-D1-D2
Outline: as §1

AgSla1-D3 = biological target: AgSla1-D3
Outline: as §1

CaAbp1-D1 = biological target: CaAbp1-D1
Outline: as §1

CaAbp1-D2 = biological target: CaAbp1-D2
Outline: as §1

CaBbc1 = biological target: CaBbc1
Outline: as §1

CaBem1-D1 = biological target: CaBem1-D1
Outline: as §1

CaBzz1-D1 = biological target: CaBzz1-D1
Outline: as §1

CaBzz1-D2 = biological target: CaBzz1-D2
Outline: as §1

CaCyk3 = biological target: CaCyk3
Outline: as §1

CaFus1 = biological target: CaFus1
Outline: as §1

CaHof1 = biological target: CaHof1
Outline: as §1

CaHse1 = biological target: CaHse1
Outline: as §1

CaLsb1 = biological target: CaLsb1
Outline: as §1

CaLsb4 = biological target: CaLsb4
Outline: as §1

CaMyo5 = biological target: CaMyo5
Outline: as §1

B1: unnamed (peptide)
chain: PPPPPPPPPPPLPQS
SPOT peptide array binding signal intensity (CaNbp2): 34
SPOT peptide array binding signal intensity (CaRvs167): 2.83
SPOT peptide array binding signal intensity (CaRvs167-3): ≤ 0
SPOT peptide array binding signal intensity (CaSho1): ≤ 0
SPOT peptide array binding signal intensity (CaSla1-D1-D2): ≤ 0
SPOT peptide array binding signal intensity (CaSla1-D3): 1
SPOT peptide array binding signal intensity (ScAbp1): ≤ 0
SPOT peptide array binding signal intensity (ScBbc1): 1.25
SPOT peptide array binding signal intensity (ScBem1-D1): ≤ 0
SPOT peptide array binding signal intensity (ScBzz1-D1): 9
SPOT peptide array binding signal intensity (ScBzz1-D2): 2
SPOT peptide array binding signal intensity (ScCyk3): ≤ 0
SPOT peptide array binding signal intensity (ScFus1): 1.5
SPOT peptide array binding signal intensity (ScHof1): 20
SPOT peptide array binding signal intensity (ScHse1): ≤ 0
SPOT peptide array binding signal intensity (ScLsb1): ≤ 0
SPOT peptide array binding signal intensity (ScLsb2): ≤ 0
SPOT peptide array binding signal intensity (ScLsb3): 42.5
SPOT peptide array binding signal intensity (ScLsb4): 7
SPOT peptide array binding signal intensity (ScMyo3): 1490
SPOT peptide array binding signal intensity (ScMyo5): 1040
SPOT peptide array binding signal intensity (ScNbp2): ≤ 0
SPOT peptide array binding signal intensity (ScPex13): 51.5
SPOT peptide array binding signal intensity (ScRvs167): ≤ 0
SPOT peptide array binding signal intensity (ScSho1): ≤ 0
SPOT peptide array binding signal intensity (ScSla1-D1-D2): ≤ 0
SPOT peptide array binding signal intensity (ScSla1-D3): 0.75
SPOT peptide array binding signal intensity (SpAbp1-D1): 12.5
SPOT peptide array binding signal intensity (SpBbc1): 0.5
SPOT peptide array binding signal intensity (SpBzz1-D1): 2670
SPOT peptide array binding signal intensity (SpBzz1-D2): 31.2
SPOT peptide array binding signal intensity (SpCyk3): 1
SPOT peptide array binding signal intensity (SpHof1): ≤ 0
SPOT peptide array binding signal intensity (SpHof1-2): ≤ 0
SPOT peptide array binding signal intensity (SpHof1-3): ≤ 0
SPOT peptide array binding signal intensity (SpHse1): 21
SPOT peptide array binding signal intensity (SpLsb1): 4.5
SPOT peptide array binding signal intensity (SpLsb4): 31
SPOT peptide array binding signal intensity (SpMyo1): 1470
SPOT peptide array binding signal intensity (SpNbp2): 2
SPOT peptide array binding signal intensity (SpPex13): ≤ 0
SPOT peptide array binding signal intensity (SpRvs167): 124
SPOT peptide array binding signal intensity (SpSla1-D1-D2): 1.5
SPOT peptide array binding signal intensity (SpSla1-D3): ≤ 0

B2: unnamed (peptide)
chain: LEFRAILFIPKRAPF
SPOT peptide array binding signal intensity (AgAbp1): 9
SPOT peptide array binding signal intensity (AgBbc1): 11.8
SPOT peptide array binding signal intensity (AgBem1-D1): 198
SPOT peptide array binding signal intensity (AgBzz1-D1): 30.5
SPOT peptide array binding signal intensity (AgBzz1-D2): 37
SPOT peptide array binding signal intensity (AgCyk3): 4
SPOT peptide array binding signal intensity (AgFus1): 2310
SPOT peptide array binding signal intensity (AgHof1): 52.8
SPOT peptide array binding signal intensity (AgHse1): 654
SPOT peptide array binding signal intensity (AgLsb1): 1.5
SPOT peptide array binding signal intensity (AgLsb4): 989
SPOT peptide array binding signal intensity (AgMyo5): ≤ 0
SPOT peptide array binding signal intensity (AgNbp2): 558
SPOT peptide array binding signal intensity (AgRvs167): 8.17
SPOT peptide array binding signal intensity (AgSho1): 850
SPOT peptide array binding signal intensity (AgSla1-D1-D2): 14
SPOT peptide array binding signal intensity (AgSla1-D3): 4.25
SPOT peptide array binding signal intensity (CaAbp1-D1): 56
SPOT peptide array binding signal intensity (CaAbp1-D2): 58
SPOT peptide array binding signal intensity (CaBbc1): 68
SPOT peptide array binding signal intensity (CaBem1-D1): 5
SPOT peptide array binding signal intensity (CaBzz1-D1): 212
SPOT peptide array binding signal intensity (CaBzz1-D2): 109
SPOT peptide array binding signal intensity (CaCyk3): 16.5
SPOT peptide array binding signal intensity (CaFus1): 5550
SPOT peptide array binding signal intensity (CaHof1): 6
SPOT peptide array binding signal intensity (CaHse1): 267
SPOT peptide array binding signal intensity (CaLsb1): 19
SPOT peptide array binding signal intensity (CaLsb4): 81
SPOT peptide array binding signal intensity (CaMyo5): 13.2
SPOT peptide array binding signal intensity (CaNbp2): 1090
SPOT peptide array binding signal intensity (CaRvs167): 224
SPOT peptide array binding signal intensity (CaRvs167-3): 268
SPOT peptide array binding signal intensity (CaSho1): 2030
SPOT peptide array binding signal intensity (CaSla1-D1-D2): 49
SPOT peptide array binding signal intensity (CaSla1-D3): 249
SPOT peptide array binding signal intensity (ScAbp1): 5
SPOT peptide array binding signal intensity (ScBbc1): 0.25
SPOT peptide array binding signal intensity (ScBem1-D1): 18
SPOT peptide array binding signal intensity (ScBzz1-D1): 25.5
SPOT peptide array binding signal intensity (ScBzz1-D2): 162
SPOT peptide array binding signal intensity (ScCyk3): 35
SPOT peptide array binding signal intensity (ScFus1): 3610
SPOT peptide array binding signal intensity (ScHof1): 1
SPOT peptide array binding signal intensity (ScHse1): 1790
SPOT peptide array binding signal intensity (ScLsb1): 2
SPOT peptide array binding signal intensity (ScLsb2): ≤ 0
SPOT peptide array binding signal intensity (ScLsb3): 164
SPOT peptide array binding signal intensity (ScLsb4): 11.5
SPOT peptide array binding signal intensity (ScMyo3): ≤ 0
SPOT peptide array binding signal intensity (ScMyo5): 4
SPOT peptide array binding signal intensity (ScNbp2): 593
SPOT peptide array binding signal intensity (ScPex13): 186
SPOT peptide array binding signal intensity (ScRvs167): 29.2
SPOT peptide array binding signal intensity (ScSho1): 3570
SPOT peptide array binding signal intensity (ScSla1-D1-D2): 37.5
SPOT peptide array binding signal intensity (ScSla1-D3): 94.5
SPOT peptide array binding signal intensity (SpAbp1-D1): 30
SPOT peptide array binding signal intensity (SpBbc1): 11.5
SPOT peptide array binding signal intensity (SpBzz1-D1): 220
SPOT peptide array binding signal intensity (SpBzz1-D2): 0.5
SPOT peptide array binding signal intensity (SpCyk3): 10.5
SPOT peptide array binding signal intensity (SpHof1): 61.5
SPOT peptide array binding signal intensity (SpHof1-2): 29.5
SPOT peptide array binding signal intensity (SpHof1-3): 418
SPOT peptide array binding signal intensity (SpHse1): 1270
SPOT peptide array binding signal intensity (SpLsb1): ≤ 0
SPOT peptide array binding signal intensity (SpLsb4): 10
SPOT peptide array binding signal intensity (SpMyo1): 11
SPOT peptide array binding signal intensity (SpNbp2): 1170
SPOT peptide array binding signal intensity (SpPex13): 127
SPOT peptide array binding signal intensity (SpRvs167): 17.3
SPOT peptide array binding signal intensity (SpSla1-D1-D2): ≤ 0
SPOT peptide array binding signal intensity (SpSla1-D3): 66.5
